Screens (PubChem)
BLM helicase inh – inhibitors of human Bloom syndrome helicase BLM | recombinant BLM DNA unwinding, fluorescence dequenching | Potency, µM (doses to about 56.1 µM), inactives show at the highest dose activity change, negative = inhibition, usual class: inhibitors | 0.2% of 350,000 active;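 also: plate controls were vehicle for no effect and no enzyme for full effect; nearly all actives have a fitted effect of over 35% in size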
JMJD2E inh – JMJD2E (human) inhibition. B2RXH2. JMJD2E catalytic domain, FDH-coupled NADH fluorescence (FDH is formaldehyde dehydrogenase). Potency, µM (top dose mostly 57.1 µM), for the others: top-dose activity change, negative = inhibition, usual class: inhibitors. 1.6% of 230,000 active. AID 2147; active = well fitted inhibition curve with a large enough effect, not every such curve was filed as active; inconclusive = small, poorly fitted or top-dose-only effect, or another doubt; inactive = no such curve, though single readings can be large or run the other way;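 also: 0% = wells with enzyme and -100% = buffer wells without enzyme; nearly all actives have a fitted effect of over 50% in size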
RECQ1 helicase – blocks DNA unwinding by human RECQ1; AID 2549; Potency, µM (titrated, usually from 57.3 µM), inactives show at the highest dose activity, negative = inhibition, hits mostly inhibitors; P46063; RECQ1 DNA unwinding, red fluorescence kinetic read; 0.54% of 240,000 active;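 also: plate controls were vehicle for no effect and no enzyme for full effect; nearly all actives have a fitted effect of over 30% in size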
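50 nM RECQ1T1 preincubated 15 min with compound in Tris pH 8.0 buffer with MgCl2, DTT, Tween-20 and 2.5 ug/ml poly(dI-dC); started with 200 nM TAMRA/BHQ-2 forked duplex and 2 mM ATP. Unwinding read as fluorescence (525/598 nm), two reads 2 h apart.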
PKM2 act – activators of human pyruvate kinase M2 | Potency, µM (titrated, usually from 57.5 µM), inactives show top-dose activation, actives largely listed as activators | purified PKM2, Kinase-Glo ATP luminescence, activation; response scale: 0% is enzyme alone, no compound | 0.34% of 260,000 active; also: nearly all actives have a fitted effect of over 55% in size
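Purified hPK-M2 (>95% pure) converted ADP (0.1 mM final) to ATP with 0.5 mM PEP in 50 mM imidazole pH7.2, KCl, MgCl2, Tween 20, BSA; 1 h at room temperature. ATP detected by Kinase-Glo luminescence.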
APE1 inh – inhibitors of human APE1 endonuclease; Potency, µM (highest dose often 65.8 µM), for the others: top-dose activity change, negative = inhibition, most hits filed as inhibitors; AID 2517; 0.35% of 350,000 active; recombinant APE1, TAMRA/BHQ-2 abasic DNA cleavage fluorescence;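 also: plate controls were vehicle for no effect and reference inhibitor for full effect; nearly all actives have a fitted effect of over 55% in size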
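Compound pre-exposure to 0.75 nM APE1, 15 min at ambient temperature. Reaction initiated with 50 nM TAMRA/BHQ-2 THF substrate, read immediately in kinetic mode, 525 nm excitation, 598 nm emission.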
An asterisk follows results filed as active; i = inactive; ? = inconclusive; / = not tested or not shown; [ ] = remark or other dose. Shown is part of a subset that was picked to be rich in hits. Unless noted, calls follow the shape of the dose curve; as a rule, active = well fitted curve in the direction sought with a large enough effect; inconclusive = small, poorly fitted or top-dose-only effect, or another doubt; inactive = no such curve, though single readings can be large; an effect the other way counts as inactive or inconclusive. Unless noted, % is scaled to controls: 0 for no effect and ±100 for the full control effect; potency is read from the fitted curve at half-maximal effect.

SMILES	BLM helicase inh	JMJD2E inh	RECQ1 helicase	PKM2 act	APE1 inh
Cc1cc(C)n(-c2nc(Nc3ccccc3)nc(-n3nc(C)cc3C)n2)n1	-12%	-5%	-3%	6%	-5%
O=C(NCc1ccccn1)c1c(O)c2cccc3c2n(c1=O)CC3	2%	?	-15%	8.9µM*	15%
C/C=C1\CC2C=CC1C2 (stereo not drawn)	/	/	-4%	/	2%
COC(=O)CN1CC(=O)c2ccccc2S1(=O)=O	-5%	/	-4%	/	1%
Cn1c(CCNC(=O)c2ccco2)nc2cc(NS(=O)(=O)c3ccccc3)ccc21	1%	10%	i	3.2µM*	-3%
CNc1c([N+](=O)[O-])cnn1-c1ccc(F)cc1	-4%	4%	i	20%	1%
O=C(O)C(Cc1ccccc1)N1C(=O)/C(=C/C=C/c2ccco2)SC1=S (stereo not drawn)	22µM*	7.9µM*	2.8µM*	0%	1.6µM*
CC(C)(C)n1ncc2c(=O)n(Cc3ccc(C(F)(F)F)cc3)cnc21	/	/	/	/	6%
O=C(NCCCN1CCOCC1)C(=O)N/N=C/c1ccccc1O	4%	11µM*	-4%	-2%	3%
O=C(O)CCc1ccc(-c2cccs2)n1CCC(=O)O	-3%	?	-9%	23%	14µM*
FC(F)(F)c1ccccc1Cl	/	/	-5%	/	11%
O=c1[nH]n2c(=O)c3c([nH]c2c1N=Nc1cccc(Cl)c1)CCC3	16µM*	-4%	5%	23%	1%
CCOc1cc(/C=C2/SC(=S)N(CC3CCCO3)C2=O)ccc1O (stereo not drawn)	-13%	?	14µM*	-5%	-10%
COC(=O)c1ccc(NS(=O)(=O)c2c(C)nc3sccn3c2=O)cc1	-2%	/	/	/	/
Cc1c(N2C(=O)c3ccc4c5c(ccc(c35)C2=O)CC4)c(=O)n(-c2ccccc2)n1C	14µM*	?	11µM*	25%	?
CC(C)CN(CC(C)C)c1nc(N)c(C#N)c(CC#N)c1C#N	-8%	?	28µM*	-5%	12%
N#CCc1ccccc1[N+](=O)[O-]	/	/	5%	/	1%
Cc1c(Cl)cnn1CC(=O)NC1C(=O)N2C(C(=O)O)=C(CSc3nnnn3C)CSC12 (stereo not drawn)	0%	-10%	i	10%	?
COc1ccc2c(c1)CC/C(=C\Nc1ccc3c(c1)OCO3)C2=O	-14%	?	-7%	-1%	0%
COc1ccc(/C=C2\SC(=S)N(CCC(=O)Nc3ccc(O)cc3)C2=O)cc1	0%	/	/	4%	-7%
O=C(c1ccc2c(=O)n(Cc3ccco3)c(=S)[nH]c2c1)N1CCN(c2ccccc2)CC1	-4%	-6%	-7%	13µM*	2%
COc1cc(/C=C\c2ccc(OC)cc2OC)cc(OC)c1	-8%	?	-3%	/	-4%
CCOc1cccc2oc(-c3ccccc3Cl)cc(=O)c12	-7%[75.6 µM]	/	-15%[81.1 µM]	/	-5%
O=C(O)c1cccc(Cn2c(Cl)c(/C=N/NC(=O)c3ccccc3Cl)sc2=O)c1	4%	?	-10%	-7%	2%
COC(=O)c1cc(C(=O)c2cccc(Cl)c2Cl)cn1C	-5%	4%	0%	25µM*	-3%
Cc1ccc(O)c(C=Nc2cc(C)ccc2O)c1	0%	20µM*	i	-4%	5%
COc1cc2c(cc1OC)C(c1ccccc1)CN(C)CC2 (stereo not drawn)	-12%	2%	-15%	/	/
COc1ccc2c(c1)C(=O)N(CCc1ccc(S(=O)(=O)NC(=O)NC3CCCCC3)cc1)C(=O)C2(C)C	-6%	7.9µM*	-14%[25.9 µM]	0%	?
